Hit rate of the full screen: of about 100,000 compounds, about 1,600 (1.6%) were called active. Roughly 3% stayed inconclusive and do not appear here. A selection follows. A number with no mark means an inactive call. How the calls were made is not given here.
Assay: Confirmatory growth inhibition assay against Mycobacterium tuberculosis H37Rv, potency (AID 1949);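 on inhibition: bacteria grown 7 days with compound before Alamar blue readout; 0% = untreated bacteria wells and 100% = bacteria with saturating antibiotic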
Conditions: M. tuberculosis H37Rv growth inhibition; active compounds read high, concentration not given here

Question: Which inhibition does the source give for `CCOc1ccc(N2C(=O)CC(NCCNC(=O)c3ccc(Cl)cc3)C2=O)cc1` (stereo not drawn) here?
Answer: 2.16%

Question: For `Cc1cc(C(=O)NC2CCCc3ccccc32)no1` (stereo not drawn), which inhibition is on record?
Answer: inactive

Question: Which inhibition does the source give for `COc1ccc(NC(=O)CSc2nnnn2-c2ccccc2Cl)c(OC)c1` here?
Answer: inactive

Question: Which inhibition does the source give for `Cc1sc2ncnc(SCC(=O)NCC3CCCO3)c2c1-c1ccc(Cl)cc1` (stereo not drawn) here?
Answer: 2.71%

Question: For `CS(=O)(=O)NC1c2cccc3cccc(c23)C1N1CCCCC1` (stereo not drawn), which inhibition is on record?
Answer: inactive

Question: With `CC1CN(C(=O)C(C)Oc2ccc(Cl)cc2Cl)CC(C)O1` (stereo not drawn) as the molecule, how does the inhibition read?
Answer: inactive

Question: Which inhibition does the source give for `Cc1ccc(-c2nn(C)c(=O)c3ccccc23)cc1CNC(=O)c1cccs1` here?
Answer: inactive

Question: Which inhibition does the source give for `Cc1cc(Oc2coc3cc(OCC(=O)Nc4ccccc4)ccc3c2=O)cc(C)c1Cl` here?
Answer: inactive

Question: Which inhibition does the source give for `COc1cc(C(=O)Nc2ccccc2C(=O)NCCc2ccccc2)cc(OC)c1OC` here?
Answer: inactive

Question: For `Cn1nc([N+](=O)[O-])nc1Sc1nnc(-c2ccccc2)o1`, which inhibition is on record?
Answer: 49.7%

Question: For `COc1ccc(-c2cc(C(=O)O)c3cc(Br)ccc3n2)c(OC)c1`, which inhibition is on record?
Answer: inactive

Question: With `CN1CCCC1c1cccnc1N` (stereo not drawn) as the molecule, how does the inhibition read?
Answer: 1.61%

Question: Which inhibition does the source give for `COc1ccc(NC(=S)N2CCN(c3ccc(F)cc3)CC2)c(OC)c1` here?
Answer: inactive

Question: With `O=[N+]([O-])c1ccccc1S(=O)(=O)N1CCN(c2ncccn2)CC1` as the molecule, how does the inhibition read?
Answer: inactive

Question: With `Cc1ccc(-c2nnc(Nc3cccc(O)c3)c3ccccc23)cc1S(=O)(=O)NC(C)(C)CO` as the molecule, how does the inhibition read?
Answer: inactive

Question: Which inhibition does the source give for `COC(=O)c1cccc(NC(=O)CCN2C(=O)c3ccccc3C2=O)c1` here?
Answer: inactive

Question: With `O=C(c1cc2n(n1)C(C(F)(F)F)CC(c1ccccc1)N2)N1CCCc2ccccc21` (stereo not drawn) as the molecule, how does the inhibition read?
Answer: inactive

Question: Which inhibition does the source give for `Cc1ccc(Nc2nc(CSc3nnc(-c4ccccc4)o3)cs2)cc1` here?
Answer: inactive

Question: For `CCCN1CCN(CCCNC(=S)Nc2ccc(F)cc2)CC1`, which inhibition is on record?
Answer: inactive

Question: Which inhibition does the source give for `COc1ccc(C(=O)Nc2cccc(C(C)=O)c2)cc1I` here?
Answer: inactive

Question: With `CC1(C)Cc2nc3sc4c(=O)n(CC(=O)c5ccccc5)cnc4c3cc2CO1` as the molecule, how does the inhibition read?
Answer: 0.12%

Question: Which inhibition does the source give for `CC1(C)NC(=O)N(CCCSc2ccc(Cl)cc2)C1=O` here?
Answer: 4.37%

Question: Which inhibition does the source give for `Cc1ccc(NC(=O)c2cccc(F)c2)cc1[N+](=O)[O-]` here?
Answer: inactive

Question: Which inhibition does the source give for `CC1(C)Cc2nc(N3CCCC3)c(C#N)cc2CO1` here?
Answer: 1.56%

Question: Which inhibition does the source give for `O=C(NC(=S)Nc1ccc2c(c1)Cc1ccccc1-2)c1ccc(Br)cc1` here?
Answer: inactive

Question: With `CC(=O)c1cccc(NC(=O)N2CCN(C(c3ccccc3)c3ccccc3)CC2)c1` as the molecule, how does the inhibition read?
Answer: inactive

Question: Which inhibition does the source give for `COc1ccccc1NC(=O)c1c(NC(=O)c2ccccc2C)sc2c1CCCC2` here?
Answer: inactive

Question: For `COc1ccc(Oc2ccc(NS(=O)(=O)c3ccc(NC(C)=O)cc3)cc2)cc1`, which inhibition is on record?
Answer: 0.37%

Question: For `O=C(CNC(=O)C1CCCCC1)NNC(=O)c1ccc(Cl)cc1Cl`, which inhibition is on record?
Answer: inactive

Question: With `O=c1ccc2ccc(OCc3ccc(Br)cc3F)cc2o1` as the molecule, how does the inhibition read?
Answer: inactive

Question: Which inhibition does the source give for `C=C1C2(C(=O)Nc3ccc(Br)cn3)CCC(C2)C1(C)C` (stereo not drawn) here?
Answer: 0.92%

Question: Which inhibition does the source give for `COc1ccc(S(=O)(=O)N(C)CC(=O)NC2CCCCC2)cc1C` here?
Answer: 2.13%

Question: Which inhibition does the source give for `CCn1c(SCC(=O)Nc2cccc(F)c2C)nnc1-c1ccc(OC)cc1` here?
Answer: inactive

Question: For `Cc1ccc(-c2cc(C(=O)NC3=NCCS3)c3cc(Br)ccc3n2)o1`, which inhibition is on record?
Answer: 3.59%

Question: For `Cc1cccc(-n2c(CCc3ccccc3)nnc2SCC(=O)Nc2c(C)cc(C)cc2C)c1`, which inhibition is on record?
Answer: 7.24%

Question: Which inhibition does the source give for `O=[N+]([O-])c1ccc(NC(=S)NCCCn2ccnc2)cc1` here?
Answer: inactive

Question: Which inhibition does the source give for `COc1ccc(C)cc1N(CC(=O)NCc1ccc(Cl)cc1Cl)S(C)(=O)=O` here?
Answer: inactive

Question: For `O=S(=O)(NCCSc1ccccn1)c1ccc(Br)cc1`, which inhibition is on record?
Answer: 5.4%

Question: Which inhibition does the source give for `CCCCc1ccc(NC(=O)c2ccc3ccccc3c2)cc1` here?
Answer: 0.83%

Question: Which inhibition does the source give for `COc1ccc(N2CCN(c3nc(NCCc4ccc(OC)c(OC)c4)nc(N4CCOCC4)n3)CC2)cc1` here?
Answer: 40.6%

Question: With `CCCCc1ccc(NC(=S)N2CCN(C(=O)c3ccco3)CC2)cc1` as the molecule, how does the inhibition read?
Answer: inactive

Question: With `O=C(c1cccs1)N1N=C(c2cccs2)CC1c1cccs1` (stereo not drawn) as the molecule, how does the inhibition read?
Answer: inactive

Question: Which inhibition does the source give for `CCOc1ccc(C(=O)c2oc3ccccc3c2NC(=O)C2COc3ccccc3O2)cc1` (stereo not drawn) here?
Answer: inactive

Question: For `O=C(NCc1ccccn1)Nc1ccc2c(c1)OCO2`, which inhibition is on record?
Answer: inactive

Question: Which inhibition does the source give for `Cc1onc(-c2ccccc2Cl)c1C(=O)Nc1nc2ccc(Cl)cc2s1` here?
Answer: inactive

Question: For `COc1ccc2nc(NC(=O)CN3CCCCC3)sc2c1`, which inhibition is on record?
Answer: 3.2%

Question: Which inhibition does the source give for `CCSc1nc(-c2cccs2)cc(-c2cccs2)c1C#N` here?
Answer: 5.48%

Question: Which inhibition does the source give for `CCCC(C)c1nnc(NC(=O)CSCc2ccccc2)s1` (stereo not drawn) here?
Answer: inactive

Question: With `CC(C)NCC(O)Cn1c2c(c3ccccc31)CCCC2=O` (stereo not drawn) as the molecule, how does the inhibition read?
Answer: inactive

Question: Which inhibition does the source give for `CCN(CC)CCCNC(=S)Nc1ccc(Br)cc1` here?
Answer: 1.11%

Question: With `CS(=O)(=O)N(CC(=O)Nc1ccccc1C(=O)N1CCCC1)c1cccc(F)c1` as the molecule, how does the inhibition read?
Answer: inactive

Question: Which inhibition does the source give for `Cc1ccc(CN2CCC(N3CCN(c4ccccc4F)CC3)CC2)cc1` here?
Answer: inactive

Question: For `COc1ccc(S(=O)(=O)N(C(C)=O)c2ccc3oc4c(c3c2)CCCC4)cc1[N+](=O)[O-]`, which inhibition is on record?
Answer: 6.65%
